Measured values published in PubChem BioAssay AID2242 (National Center for Advancing Translational Sciences (NCATS), 2010).
In all, about 200,000 compounds went through this assay and about 720 (0.36%) were called active. Another 8% or so got no clear call; they are omitted. Calls follow the shape of the dose curve; as a rule, active = well fitted activation curve with a large enough effect; inconclusive = small, poorly fitted or top-dose-only effect, or effect the other way, or another doubt; inactive = flat fitted curve, though single readings scatter. This is one part of the list.

Biological target: Lysosomal alpha-glucosidase (Homo sapiens) (UniProt P10253)
Experiment: qHTS Assay for Activators of Human alpha-Glucosidase as a Potential Chaperone Treatment of Pompe Disease; also: nearly all actives have a fitted effect of over 80% in size
Details: purified enzyme, 4-MU-alpha-glucoside fluorescence, 20 min; series mostly up to 76.9 µM
Procedure, shortened: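 Compounds titrated up to 77 uM against 4 nM enzyme and 400 uM methylumbelliferyl substrate at room temperature, 20 min, pH 5.0. Basic stop, then 4-methylumbelliferone fluorescence (365/440 nm) normalized to no-enzyme and enzyme controls; Hill-equation AC50.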
Potency is read from the fitted curve at half-maximal effect.

Potency, active:
O=c1c2ccccc2[nH]c2ccccc12 39.8 µM, Cc1cc(NCCCCO)n2c(nc3ccccc32)c1C#N 35.5 µM, CCc1cc(=O)oc2c(C)c(O)c(CN3CCCCC3)cc12 35.5 µM, CCCCc1cc(=O)oc2c(CN(C)C)c(O)ccc12 35.5 µM, CCN(CC)CCNC(=O)c1ccc2c(=O)n(CCc3ccccc3)c(=O)[nH]c2c1 35.5 µM, CC(C)(C)c1cc(C(F)(F)F)c(C#N)c(=O)[nH]1 35.5 µM, CCc1c(C)c2ccc(O)c(CN(C)C)c2oc1=O 35.5 µM, CCc1cc2c(CN3CCN(C)CC3)cc(=O)oc2cc1O 35.5 µM, COC(=O)Cc1c(C)c2ccc(O)c(CN3CCCC(C)C3)c2oc1=O (configuration not stated) 35.5 µM, CCc1cc2c(C)cc(=O)oc2cc1OC(=O)C1CCCN1C(=O)OC(C)(C)C (configuration not stated) 31.6 µM, COC(=O)Cc1c(C)c2ccc(OC(=O)c3ccccc3)cc2oc1=O 35.5 µM, CC(=O)Nc1c(OC(C)=O)ccc2c(C)cc(=O)oc12 35.5 µM, CCN(c1ccccc1)S(=O)(=O)c1cc(C(=O)Oc2ccc3c(C)cc(=O)oc3c2)ccc1C 28.2 µM, COC(=O)C1=CNC=C(C(=O)OC)C1c1ccc(Cl)cc1 35.5 µM, Cc1cc(=O)n2ccccc2c1C#N 35.5 µM, NC(=O)c1cc2ccc(O)cc2oc1=NCc1ccccc1 35.5 µM, CCc1c(C)c2cc(Cl)c(O)c(CN(C)C)c2oc1=O 31.6 µM, CCn1cc(C2C(C(=O)Nc3ccc(Br)cn3)=C(C)NC3=C2C(=O)CCC3)c(C)n1 (configuration not stated) 31.6 µM, Cc1cc(NCCCO)n2c(nc3ccccc32)c1C#N 35.5 µM, C=CCNc1oc(/C=C/c2ccccc2)nc1C#N 35.5 µM, CCc1cc(=O)oc2cc(OC(C)=O)cc(OC(C)=O)c12 35.5 µM, CCCc1cc(NCc2ccccn2)n2c(nc3ccccc32)c1C#N 35.5 µM, Cc1ccc(S(=O)(=O)NC(CC(C)C)C(=O)Oc2ccc3c4c(c(=O)oc3c2)CCC4)cc1 (configuration not stated) 35.5 µM, Cc1cc(=O)oc2c(CN(C)Cc3ccccc3)c(O)ccc12 35.5 µM, CN1CCCc2cc(C#N)c(=O)[nH]c21 39.8 µM, O=C(NC(=S)N(Cc1ccccc1)Cc1ccccc1)C1CCCCC1 39.8 µM, CC1CN(c2oc(-c3cccs3)nc2C#N)CC(C)O1 (configuration not stated) 35.5 µM, COCCOC(=O)C1=C(C)NC2=C(C(=O)CC(C)(C)C2)C1c1cccnc1 (configuration not stated) 35.5 µM, Cc1c(O)c(CN2CCCCC2)cc2c3c(c(=O)oc12)CCC3 35.5 µM, CCN1c2ccccc2-c2nc3ccccc3n2C1c1cccs1 (configuration not stated) 35.5 µM, COCc1cc(=O)n2c([nH]c3ccccc32)c1C#N 35.5 µM, CCN1CCn2c3c(c4cc(Cl)ccc42)CCCC31 (configuration not stated) 31.6 µM, CCCc1cc(=O)[nH]c(SCC(=O)c2cc(C)n(CCC)c2C)n1 39.8 µM, Cc1ccc2nc(-c3ccc(NS(=O)(=O)c4ccc(F)c(F)c4)cc3)sc2c1 3.55 µM, COc1cccc(-c2cc(C(F)(F)F)c(C#N)c(=O)[nH]2)c1 35.5 µM, Cn1c(C(=O)NCc2ccccn2)cc2c(=O)n3ccccc3nc21 28.2 µM, Nc1ccc(-c2nc3ccc(N)cc3o2)cc1 35.5 µM, Nc1c(C(=O)NCCN2CCOCC2)c2nc3ccccc3nc2n1-c1ccccc1 35.5 µM, C=CCn1c(N)c(C(=O)OC(C)CC)c2nc3ccccc3nc21 (configuration not stated) 31.6 µM, N#Cc1c(C(F)(F)F)cc(-c2ccc(F)cc2)[nH]c1=O 35.5 µM, CCOC(=O)c1cc2c(s1)-c1c(C)cccc1OC2 35.5 µM, Cc1cc(N2CCC(C)CC2)nc2ccc(N3C(=O)CCC3=O)cc12 31.6 µM, CCN(CC)Cc1c(O)c(Cl)cc2c3c(c(=O)oc12)CCCC3 35.5 µM, COc1ccc(CCNC(=O)CSc2nc(-c3ccc(OC)c(OC)c3)ccc2C#N)cc1 28.2 µM, Cc1cc(=O)oc2cc(OC(=O)CCN3C(=O)c4ccccc4C3=O)ccc12 25.1 µM, Nc1c(C(=O)NCC2CCCO2)c2nc3ccccc3nc2n1-c1ccccc1 (configuration not stated) 35.5 µM, CN(C)c1oc(-c2cccs2)nc1C#N 39.8 µM, Cc1c(-c2cccc(NC(=O)c3cccs3)c2)nc2ncccn12 31.6 µM, CC(C)n1c(=NC(=O)c2ccco2)c(C#N)cc2c(=O)n3ccccc3cc21 31.6 µM, COc1ccc(CNc2oc(-c3cccc4ccccc34)nc2C#N)cc1 28.2 µM, COc1ccc2cc3cc(C(=O)NC(C)C)oc3nc2c1 28.2 µM, COCCn1cc(C(=O)N2CCN(C)CC2)c2c3ccccc3n(C)c2c1=O 35.5 µM, CCNc1nc(C)c2cc(Br)c(=O)n(CC)c2n1 35.5 µM, Cc1ccc(-c2cc(C(=O)O)c3sc(N4CCCCC4)nc3n2)cc1 28.2 µM, O=C(NC1CCC(O)CC1)c1cc(-c2ccco2)nc2ccccc12 (configuration not stated) 39.8 µM, Cc1ccccc1-n1c(=O)c(C#N)cc2c(=O)n3ccccc3nc21 35.5 µM, Cc1ccc2nc3c(cc(C#N)c(=O)n3CC3CCCO3)c(=O)n2c1 (configuration not stated) 3.98 µM, Fc1ccc(-n2c(-c3ccco3)nc3nc4ccccc4nc32)cc1 7.94 µM, COC(=O)Cc1c(C)c2cc(Cl)c(OC(=O)c3ccco3)cc2oc1=O 28.2 µM, CNc1oc(/C=C/c2ccccc2)nc1C#N 35.5 µM, c1ccn2c(c1)nc1c2nc2ccccn21 31.6 µM, CCC(=O)N1N=C(c2ccc(NS(=O)(=O)CC)cc2)CC1c1ccc(C)cc1 (configuration not stated) 35.5 µM, CSc1nnc(-c2cccn(Cc3cccc(Cl)c3)c2=O)o1 28.2 µM, COc1cccc(C(=O)Nc2cc(-c3cn4cccnc4n3)ccc2C)c1 35.5 µM, c1coc(-c2nc3nc4ccccc4nc3n2CC2CCCO2)c1 (configuration not stated) 25.1 µM, CCC(NC(=O)OC(C)(C)C)C(=O)Oc1ccc2c3c(c(=O)oc2c1)CCC3 (configuration not stated) 35.5 µM, CCOC(=O)c1sc2c(c1C)C(c1cccs1)C1=C(CCCC1=O)N2 (configuration not stated) 25.1 µM, O=C1c2cnc3ncnn3c2CC2c3ccccc3CCN12 (configuration not stated) 12.6 µM, Cc1c(OC(=O)CNC(=O)OC(C)(C)C)ccc2c3c(c(=O)oc12)CCC3 11.2 µM, COC(=O)C1=CN(Cc2cccs2)C=C(C(=O)OC)C1c1cccc(Cl)c1 35.5 µM, CCc1ccc(S(=O)(=O)c2nnn3c2nc(NCCNC(C)=O)c2ccccc23)cc1 31.6 µM, COc1ccc(OC)c(C=Nc2ccccc2-c2nc3ccccc3[nH]2)c1 28.2 µM, CCCCn1c(NS(=O)(=O)c2ccc(C)cc2)c(S(=O)(=O)c2ccccc2)c2nc3ccccc3nc21 50.1 µM, Cc1c2c(n3c(nc4ccccc43)c1C#N)N(CCCN(C)C)CC2 35.5 µM, Cn1c(-c2cc3ccc(OC(=O)C(C)(C)C)cc3oc2=O)nc2ccccc21 39.8 µM, c1ccc2c(N3CCOCC3)nc(N3CCOCC3)nc2c1 28.2 µM, CCC(C)NC(=O)c1cc2cc3ccc(OC)cc3nc2s1 (configuration not stated) 35.5 µM, COC(=O)C1=CNC=C(C(=O)OC)C1c1cccc(OC)c1 31.6 µM, CC(C)OCCCn1c(-c2ccco2)nc2nc3ccccc3nc21 35.5 µM, CC(=O)Nc1ccc(S(=O)(=O)NCC(=O)OCc2cc(=O)oc3ccc4ccccc4c23)cc1 35.5 µM, CCCCCn1c(=NC(C)=O)c(C#N)cc2c(=O)n3ccccc3nc21 35.5 µM, O=S1(=O)CCN2C=C(Cl)C=C(Cl)C2=N1 35.5 µM, CCOC(=O)c1cc(C(=O)OCC)c2ccccn2c1=O 35.5 µM, COC(=O)c1ccc2c(=O)n(CCCCCC(=O)O)c(=O)[nH]c2c1 31.6 µM, Nc1c(S(=O)(=O)c2cccs2)c2nc3ccccc3nc2n1CCc1ccccc1 31.6 µM, CCS(=O)(=O)Nc1ccc(C2=NN(C(C)=O)C(c3cccs3)C2)cc1 (configuration not stated) 35.5 µM, COc1ccc(-c2n[nH]c(C(F)(F)F)c2-c2cc3ccccc3o2)c(O)c1 35.5 µM, Cc1cc(=O)oc2cc(OCc3ccc(C(=O)N4CCN(c5ccccc5)CC4)cc3)ccc12 39.8 µM, COc1ccc2cc3cc(C(=O)NCCN4CCc5ccccc5C4)oc3nc2c1 35.5 µM, c1ccc(CCNc2ccnc3cc4ccccc4cc23)cc1 22.4 µM, CC(C)OC(=O)c1c(N)n(CCCN2CCOCC2)c2nc3ccccc3nc12 39.8 µM, Cc1c(C)c2cc(Cl)c(O)c(CN3CCCCC3)c2oc1=O 14.1 µM, Cc1ccc2nc3c(cc(C#N)c(=O)n3-c3nccs3)c(=O)n2c1 35.5 µM, CCOC(=O)CC1C(=O)NCCN1C(=O)c1cc2c(=O)n3ccccc3nc2s1 (configuration not stated) 35.5 µM, CCC(C)n1c(-c2ccco2)nc2nc3ccccc3nc21 (configuration not stated) 39.8 µM, O=C(O)c1cc(-c2ccccc2)nc2nc(N3CCCCC3)sc12 28.2 µM, N#Cc1c(NC2CCCCC2)nc(-c2ccco2)c2c1CCCC2 35.5 µM, Cc1ccc(C2OC34CCCCCC3C(C#N)(C(=N)O4)C2(C#N)C#N)cc1 (configuration not stated) 31.6 µM, COc1ccccc1NC(=O)CSc1nc2c(sc3ccccc32)c(=O)n1CCN(C)C 35.5 µM, Cc1c(C#N)c(N)nc2c3c(sc12)NC(=O)CC3c1ccccc1 (configuration not stated) 5.01 µM, Cc1ccc(-c2cn3cccnc3n2)cc1NC(=O)c1ccc(Br)o1 35.5 µM, Cc1cccc(C2=NN(c3ccc(Br)cc3)[C@@H](C(=O)N3CCOC3=O)[C@@H]2c2ccc(F)cc2)c1 31.6 µM
